# Shown are actives, neighbours in structure and some others; about 14% of the full set was active somewhere.
# Pf growth 96h: P. falciparum growth inhibition at 96 hours; hit rate 6.9% among 320,000; P. falciparum luciferase reporter growth, 96 h; Potency, µM (titrated, usually from 28.7 µM), most hits filed as inhibitors
#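 Infected RBCs, 2% Hct / 0.05% parasitemia final; luciferase-reporter P. falciparum; cpd 96 h, 37 C, 5% CO2; luciferase detection reagent; luminescence.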
# HCV inh: blocks hepatitis C virus. Huh7.5.1 HCVcc-Cre infection, luciferase reporter, 44 h. Potency, µM (doses to about 41.8 µM), usual class: inhibitors. hit rate 3.4% among 340,000. AID 651820
#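 Luciferase read-out (15 sec integration) after a 15 min room-temperature substrate step quantifies HCVcc-Cre infection. Cells, 1,000 per well, had compound added 4 h post-plating, then virus at ~0.5 moi, and were cultured 44 h.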
# HCMV inh: human cytomegalovirus inhibition; AID 1259415; hit rate 4.5% among 410,000; HFF cells, HCMV-luciferase reporter, 72 h; active compounds read low; activity change, negative = inhibition, % at 57.5 µM; in the data active = activity change below about -60%; inconclusive = no clear call, values can overlap the other calls; inactive = above about -39%
#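 Two-dose cell screen: HFF monolayers treated with compounds and infected with luciferase-expressing HCMV at 1 PFU/cell, 72 h at 37C, then lysed for luciferase measurement.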
# MARV entry inh: inhibitors of Marburg virus binding or cell entry; Marburg virus pseudotyped entry inhibition, cell reporter; Potency, µM (highest dose often 37.8 µM), most hits filed as inhibitors; hit rate 1.8% among 300,000; calls by dose curve; tested in HEK293 cells
# Lassa entry inh: blocks Lassa virus binding to or entry into cells; hit rate 1.2% among 300,000; Lassa virus pseudotype entry inhibition, cell reporter; Potency, µM (series often up to 37.9 µM), hits mostly inhibitors; calls by dose curve; tested in HEK293 cells; note: nearly all actives have a fitted effect of over 50% in size
# Pf growth 48h: inhibits P. falciparum growth in the first generation, 48 h; Potency, µM (titrated, usually from 28.7 µM), hits mostly inhibitors; hit rate 5.9% among 310,000; P. falciparum luciferase growth in erythrocytes, 48 h
#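 First compound was added to culture medium, then infected red cells at 0.1% parasitemia and 2% hematocrit (final). After incubation at 37 C under 5% CO2, luciferase detection reagent was dispensed and light output recorded.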
# Hits are given with their value; – = inactive; ? = inconclusive; · = no result shown; [ ] = another dose, or the depositor's remark. Unless noted, calls come from the whole dose curve; as a rule, active = well fitted inhibition curve with a large enough effect; inconclusive = small, poorly fitted or top-dose-only effect, or another doubt; inactive = no such curve, though single readings can be large or run the other way.
SMILES,Pf growth 96h,HCV inh,HCMV inh,MARV entry inh,Lassa entry inh,Pf growth 48h
Cc1cc(-n2ccnc(NCCc3ccc(S(N)(=O)=O)cc3)c2=O)ccc1Br,·,·,–,·,–,·
COc1ccc(-c2cn3c(C)c(C(=O)NCCN4CCOCC4)sc3n2)cc1,?,?,–,–,–,?
CC(=O)Nc1ccc(Nc2nc(-c3ccccc3)nc3ccccc23)cc1,–,10µM,-94,?,?,–
CCOC(=O)C1=C(COC(=O)/C=C/c2ccc(OC)cc2)NC(=O)NC1C (stereo not drawn),–,3.2µM,–,–,?,?
CCOc1ccc(CN(C)C(=O)CN2C(=O)NC3(CCCc4ccccc43)C2=O)cc1 (stereo not drawn),1.17µM,?,–,·,·,?
CCc1ccccc1OCC(=O)Nc1cccc(S(=O)(=O)NCc2ccco2)c1,?,?,–,·,·,?
COc1cccc(C(=O)NC2=NC(c3ccccc3F)CC(=O)N2)c1 (stereo not drawn),·,·,–,–,–,·
CS(=O)(=O)N(Cc1ccco1)CC(O)Cn1c2ccccc2c2ccccc21 (stereo not drawn),·,–,–,?,?,9.28µM
Nc1ncnc2c1c(-c1ccc(Oc3ccccc3)cc1)cn2C1CCCC1,5.2µM,?,-64,?,?,8.3µM
CC(C)CCn1c(SCC(=O)N2CC(=O)Nc3ccccc32)nc2scc(-c3cccs3)c2c1=O,?,?,–,–,–,·
C[C@]12c3[nH]c4ccc(Cl)cc4c3CCN1C(=O)[C@@H](CC(=O)NCCC1=CCCCC1)C[C@@H]2C(=O)N1CCOCC1,·,11µM,–,–,·,·
CCCCOc1ccc(C(=O)Nc2nnc3n2CCS3)cc1,·,·,–,·,–,·
Cc1cc(Nc2ccccc2O)c2ccccc2n1,–,?,?,?,–,–
CNc1nc(Cl)nc(NC(C)(C)C)n1,–,?,–,–,–,–
COc1ccc(C2c3ccc4ccccc4c3Oc3ncn(CCCO)c(=N)c32)cc1 (stereo not drawn),?,–,–,?,11.2µM,5.22µM
COc1ccc(CN(C(=O)Cc2cccs2)C(C(=O)NC2CCCC2)c2ccncc2)cc1 (stereo not drawn),14.7µM,–,–,–,–,?
COc1cc(NC(=O)Cc2ccc(S(=O)(=O)N3CCOCC3)s2)c(OC)cc1Cl,8.3µM,–,–,?,?,?
COc1ccc(/C=N/N(C)C2=NS(=O)(=O)c3ccccc32)cc1,12µM,–,–,–,–,·
O=C(CCNS(=O)(=O)c1ccc2c(c1)CCN2C(=O)C1CC1)N1CCN(c2ccc(F)cc2)CC1,·,·,–,·,?,·
Cc1cc2c(c3oc(=O)c4ccccc4c13)CN(Cc1ccc(F)cc1)CO2,·,·,–,–,–,·
c1ccn(-c2ncnc3sc4c(c23)CCCC4)c1,?,–,?,–,–,·
O=C(COC(=O)c1ccc(O)cc1)Nc1ccc(S(=O)(=O)N2CCOCC2)cc1,·,–,–,·,·,·
CCOc1ccc(NS(=O)(=O)c2ccc3[nH]cc(C(=O)N(C)C4CCCCC4)c(=O)c3c2)cc1,·,·,–,·,–,·
CC[C@]12c3[nH]c4cc(CCC(=O)N(C)C)ccc4c3CCN1C(=O)[C@@H](CC(=O)NCc1cccc(C(F)(F)F)c1)C[C@@H]2C(=O)N1CCN(C(=O)c2ccco2)CC1,·,–[8.37 µM],–,–,·,·
COc1cc(C2c3c(oc4cc(C)c(C)cc4c3=O)C(=O)N2CCCN2CCOCC2)ccc1O (stereo not drawn),·,·,–,–,–,·
SMILES,Pf growth 96h,HCV inh,HCMV inh,MARV entry inh,Lassa entry inh,Pf growth 48h
CC1CC(C)CN(C(=O)C(C)N(C)CC(=O)Nc2ccccc2Cl)C1 (stereo not drawn),–,–,–,–,–,–
CCc1ccccc1NC(=O)CNC(=O)c1cccc(S(=O)(=O)N2CCN(Cc3ccccc3)CC2)c1,–,10µM,–,?,–,?
CCC(=O)Nc1cc(C)c(O)c(-c2nc3ncccc3o2)c1,·,·,–,·,–,·
N#C/C(=C\c1cn[nH]c1-c1ccccc1)C(=O)NC1CCCCCC1,?,25µM,–,?,–,?
O=C(C=Cc1ccccc1)c1cccs1,·,–,–,?,–,·
CC(=O)c1ccc(OCc2cc(C(=O)N(C)C3CCOC3)no2)cc1 (stereo not drawn),12µM,–,–,·,·,–
COc1ccc(O[C@H]2C=C[C@@H](c3ccccc3)O[C@@H]2COC(=O)CC/C(C)=N/O[C@@H](C)c2cc(-c3c(C)cc(C)cc3C)no2)cc1,2.94µM,–[8.37 µM],·,–,–,?
COc1cccc(NC(=O)c2cccc(S(=O)(=O)N3CCN(Cc4ccccc4)CC3)c2)c1,7.38µM,?,–,?,?,?
O=C(Cn1c2ncccc2c(=O)n1-c1ccccc1)NCc1ccccc1Cl,·,·,?,·,–,·
O=C1CN(C(=O)c2cccc(Br)c2)c2ccccc2N1,–,?,–,?,?,–
Cc1ccc(-c2nnc(Nc3ccc(CC(N)=O)cc3)c3ccccc23)cc1S(=O)(=O)NCCO,–,–,–,·,·,6.57µM
COc1cccc(CNC(=O)c2ccc(Cl)c(NC3=NC4CS(=O)(=O)CC4S3)c2)c1 (stereo not drawn),2.6µM,–,–,·,·,–
O=C(/C=C/c1ccc([N+](=O)[O-])cc1)c1cccs1,–,–,-76,·,·,–
Cc1nc(C(=O)Nc2cc(F)cc(Cl)c2)sc1C1(C)CC(c2ccccc2)=NO1 (stereo not drawn),·,14µM,?,·,·,·
COc1ccc(CCNC(=O)c2ccccc2NC(=O)CN2CCN(c3ccccc3O)CC2)cc1,7.4µM,?,–,?,?,10µM
CC(=O)n1cc(C(C[N+](=O)[O-])SCCN)c2ccccc21 (stereo not drawn),–,?,·,20.6µM,?,–
O=C1NC(=Nc2cccc([N+](=O)[O-])c2)SC1(CO)CO,–,–,-65,–,–,–
COc1ccc(/C=N/NC(=S)Nc2cccc(C(=O)O)c2)cc1OC,?,–,–,?,?,–
Cc1ccc(-c2c[n+](CC(=O)N3c4ccccc4Sc4ccccc43)c3n2CCC3)cc1,?,–,-87,–,–,3.7µM
COc1ccccc1Nc1ncnc2scc(-c3ccc(F)cc3)c12,·,·,-82.5,·,–,·
O=C(NNC(=O)c1cccnc1SCc1cccc([N+](=O)[O-])c1)c1ccccn1,–,?,-100,3.2µM,?,5.2µM
O=C(C1CCCCC1)N1CC(=O)N2[C@H](C1)[C@@H](c1ccc(Br)cc1)[C@@H]2CO,·,·,–,·,·,·
CC(C)CCNC(=O)c1onc(CSc2ccc(F)c(F)c2)c1C(=O)NCCC(C)C,10µM,–,–,·,·,12µM
COc1ccc(/C(C)=N/NC(=O)c2cc(-c3cccnc3)nc3ccccc23)cc1,–,–,–,–,–,–
CN1CCc2c(OCC(=O)N3CCCc4ccccc43)cccc2C1=O,?,–,–,3.16µM,?,–
OC(C#CCN1CCCC1)(c1ccccc1)c1ccccc1,9.5µM,·,–,–,–,?
CC1CN(c2nc3ccccc3nc2C(C#N)C(=O)OC2CCCCC2)CC(C)O1 (stereo not drawn),?,–,–,–,–,2.1µM
O=C(c1sc2ccccc2c1Cl)N1CCN(c2ncccn2)CC1,–,–,-63,–,–,–
Cc1cc(C)cc(Cn2c3ccc(NC(=O)NCc4ccc(F)cc4)cc3c(=O)n2C)c1,·,·,–,·,·,·

# Compound activity as filed in PubChem BioAssay.
